# Measured values published in publication PMC4336329 (PLoS ONE, 2015).
# The campaign covered roughly 310,000 compounds. About 14,000 (4.5%) showed an effect of 50% or more. Effects have a minus sign here. The sample as a whole holds a higher share of strong results than the screen did.
# Biological target: human ether-à-go-go-related gene (hERG) potassium channel (human, UniProt Q12809)
# Test: primary screen, population patch clamp on CHO cells stably expressing hERG; higher = less effect of the substance
# 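Also: peak tail current of the secondary pulse compared with the same well before compound.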
# Sequence of human ether-à-go-go-related gene (hERG) potassium channel (Q12809 whole entry, looked up): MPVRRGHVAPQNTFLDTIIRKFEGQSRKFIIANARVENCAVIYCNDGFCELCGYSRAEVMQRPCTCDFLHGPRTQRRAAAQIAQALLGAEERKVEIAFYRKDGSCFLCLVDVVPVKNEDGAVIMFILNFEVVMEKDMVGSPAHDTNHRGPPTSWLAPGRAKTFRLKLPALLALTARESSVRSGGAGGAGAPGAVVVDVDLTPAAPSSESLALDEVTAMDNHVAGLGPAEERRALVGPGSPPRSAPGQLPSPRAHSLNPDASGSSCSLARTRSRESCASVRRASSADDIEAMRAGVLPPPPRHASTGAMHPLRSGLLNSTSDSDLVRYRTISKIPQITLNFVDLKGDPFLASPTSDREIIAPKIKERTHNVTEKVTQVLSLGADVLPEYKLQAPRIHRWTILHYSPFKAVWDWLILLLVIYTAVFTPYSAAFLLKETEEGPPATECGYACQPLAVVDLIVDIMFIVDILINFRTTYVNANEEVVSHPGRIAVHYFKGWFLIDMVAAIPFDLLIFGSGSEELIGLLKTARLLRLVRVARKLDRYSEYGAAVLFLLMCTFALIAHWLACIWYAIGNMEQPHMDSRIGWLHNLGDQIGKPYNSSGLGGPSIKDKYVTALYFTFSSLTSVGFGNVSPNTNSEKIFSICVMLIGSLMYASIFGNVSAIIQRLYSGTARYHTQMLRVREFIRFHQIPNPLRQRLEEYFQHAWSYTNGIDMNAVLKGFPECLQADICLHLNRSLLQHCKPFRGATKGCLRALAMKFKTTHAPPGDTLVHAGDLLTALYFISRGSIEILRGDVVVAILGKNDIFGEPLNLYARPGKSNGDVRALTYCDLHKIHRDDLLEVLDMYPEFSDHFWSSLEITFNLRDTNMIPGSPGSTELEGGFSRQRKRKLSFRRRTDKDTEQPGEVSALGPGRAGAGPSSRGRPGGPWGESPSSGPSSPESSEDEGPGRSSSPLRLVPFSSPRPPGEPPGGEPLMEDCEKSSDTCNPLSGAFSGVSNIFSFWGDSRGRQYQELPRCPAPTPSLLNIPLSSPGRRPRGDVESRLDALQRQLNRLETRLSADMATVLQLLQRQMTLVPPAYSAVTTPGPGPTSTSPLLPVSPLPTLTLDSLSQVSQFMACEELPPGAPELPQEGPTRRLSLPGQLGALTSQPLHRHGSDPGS
row,Structure (SMILES),"hERG current change (%, negative = inhibition) at 10uM"
1,O=C(NC1CC2CCCC(C1)N2C(=O)NCc1ccccc1)C1CC1 (stereo not drawn),4.22%
2,CC(=O)c1sc(NC(=O)C(C)C)nc1C,-0.878%
3,COc1ccccc1C(=O)N/C(=C\c1ccc(Br)cc1)C(=O)N1CCCC1,-48.6%
4,c1ccc(Cc2noc(CN3CCN(C4CCc5ccccc5C4)CC3)n2)cc1 (stereo not drawn),-81.2%
5,O=C(NCCCNC(=O)c1ccc(-c2cccc(Cl)c2)o1)c1cnccn1,-31.8%
6,O=C(c1ccc2nc3ccccc3c(=O)n2c1)N1CCN(Cc2ccc3c(c2)OCO3)CC1,-60.9%
7,COc1ccc(/C=C2\CCCCC2=O)cc1,-6.19%
8,CCOC(=O)C1(Cc2cccc(OC)c2)CCN(Cc2cccc3c2OCO3)CC1,-39.4%
9,Cc1occc1-c1nnc(SCCNCCO)o1.O=C(O)C(=O)O,63.6%
10,NC(=O)C1CCN(CC(O)COc2ccc(-c3ccccc3)cc2)CC1 (stereo not drawn),-34.4%
11,N#Cc1nc(-c2ccccc2)oc1NCCCn1ccnc1,-27.5%
12,CN(c1ccccc1)c1nc2ccsc2c(=O)s1,4.47%
13,CCOC(=O)c1cccc(NC(=O)c2cccs2)c1,-13.1%
14,COc1ccc(CCn2c(=N)c(C(=O)NC3CCCC3)cc3c(=O)n4ccccc4nc32)cc1OC,-79.2%
15,COc1ccccc1Nc1nc(N)nc(CSC(=S)N2CCCCC2C)n1 (stereo not drawn),-5.64%
16,COc1ccc(NC(=O)CSc2nc3ccccc3c(=O)n2CCCN2CCCCC2)c(OC)c1,-65.7%
17,O=C(NC1CCCN(Cc2ccc(Cl)cc2)C1)C1CCC1 (stereo not drawn),-13.6%
18,Cc1ccc(S(=O)(=O)N2CCOCC2)cc1NC(=O)COC(=O)Cc1cccs1,-62.8%
19,O=C(Cc1ccc(S(=O)(=O)N2CCOCC2)s1)N1CCN(S(=O)(=O)c2cccc(Cl)c2)CC1,-5.33%
20,CCOC(=O)C1CCN(C(C)C(=O)c2c(C)[nH]c3cc(C)ccc23)CC1 (stereo not drawn),-76.7%
21,O=C(NC1CCCC1)C(c1ccncc1)N(C(=O)c1csnn1)c1ccc(Cl)cc1 (stereo not drawn),-10.4%
22,CCOC(=O)C1CCCN(C(=O)C2CCN(c3nnc(-n4cccc4)s3)CC2)C1 (stereo not drawn),-48.6%
23,C/C(=N\Nc1nc(N2CCOCC2)nc(N2CCOCC2)n1)c1cccc([N+](=O)[O-])c1,-4.76%

row,Structure (SMILES),"hERG current change (%, negative = inhibition) at 10uM"
1,Cc1ccc(-c2cc(C(F)F)n3ncc(C(=O)N4CCCc5ccccc54)c3n2)cc1,3.94%
2,O=C(CSC(=S)N1CCCC1)c1ccccc1,4.99%
3,C=CCN1C(=O)/C(=C/c2ccc(Br)s2)C(=O)NC1=S,6.73%
4,Cc1cccc(/C=N/NC(=O)Cc2ccc(Cl)cc2)c1O,18.6%
5,CCCCn1c2c(c(=N)c3c1CCC3)CCC2.I,-2.48%
6,COc1cc2c(cc1OC)C(C1c3cc4c(cc3CCN1C)OCO4)OC2=O (stereo not drawn),4.1%
7,O=C(Nc1cccc2cccnc12)c1ccc(Br)cc1Br,21.6%
8,COc1cccc(NC(=S)NNC(=O)c2ccccc2OC(F)F)c1,12.3%
9,Cc1nn2c(NCCN3CCOCC3)c3c(nc2c1-c1ccccc1)CCCC3,-76.5%
10,CCOC(Cn1cc(C)c(=O)[nH]c1=O)OCC,-2.39%
11,O=C(CCCCCl)Nc1c2c(nc3ccccc13)CCC2,-23.6%
12,CC(C)CN(CC(C)C)C(=O)c1cccc(S(=O)(=O)N2CCc3ccccc32)c1,-24.9%
13,COC(=O)c1cc(C(=O)c2ccc(Cl)cc2Cl)cn1C,-16.4%
14,Cc1ccc(-n2c(CSc3nc(C)cc(C)n3)nnc2SCC(=O)N2CCCC2)cc1,-8.81%
15,COc1ccc(S(=O)(=O)Cc2ccc(C(=O)N3CCN(c4ccccc4)CC3)o2)cc1,-37.6%
16,O=C(CN1C(=O)S/C(=C\c2ccc(F)cc2)C1=O)NCCCn1ccnc1,-58.9%
17,O=C(Cn1cnc2ccccc2c1=O)NCCC(=O)N1CCN(c2ccccc2)CC1,-7.6%
18,CCCCNC(=S)N/N=C1\CCCCc2ccccc21,-64.4%
19,Cc1cccc(-n2ncc3c2CCCC3NC(=O)Cc2c(C)noc2C)c1C (stereo not drawn),15.9%
20,CNc1ccccc1C(=O)OCC(=O)N(CCOC)c1c(N)n(CC(C)C)c(=O)[nH]c1=O,9.81%
21,O=C(Nc1cccnc1)/C(N=Nc1c(Cl)cccc1Cl)=C(\O)c1ccccc1,18.8%
22,COc1ccc(NC(=O)NNC(=O)c2ccccc2-n2cccc2)cc1OC,25.4%
23,CCOC(=O)CSc1nc2ccccc2c(=O)n1C,10.1%

row,Structure (SMILES),"hERG current change (%, negative = inhibition) at 10uM"
1,Cn1c(=O)c2c(nc(SCCN3CCCCC3)n2C)n(C)c1=O,3.49%
2,O=C(O)CC1(CC(=O)NCc2ccc(Cl)cc2)CCCCC1,8.75%
3,CCOc1cc(/C=C2\C(=O)N(c3nc(-c4ccc(Br)cc4)cs3)N=C2c2ccccc2)ccc1O,4.44%
4,CCC(C)[C@H](NC(=O)N1CC(=O)Nc2ccccc21)C(=O)N1CCC[C@@H]1C(=O)O (stereo partly drawn),13.5%
5,CCN(CC(=O)NCc1ccc(F)cc1)C(=O)/C=C/c1cccs1,-40.9%
6,CC(=O)NC(CC(=O)O)c1ccc([N+](=O)[O-])cc1 (stereo not drawn),10.6%
7,Fc1cccc(CSc2nnc3ccc(-c4ccncc4)nn23)c1,-60.4%
8,CCOC(=O)N1CCN(CC(O)COc2ccc(CC)cc2)CC1.Cl (stereo not drawn),-31.2%
9,O=c1[nH]c(N/N=C\c2ccc3c(c2)OCO3)nc2ccccc12,-70.7%
10,N#Cc1nc(Cc2ccccc2)oc1NCCCn1ccnc1,-31.5%
11,O=C(NC1CC1)C1CCN(C(=O)c2ccc(Cl)cc2)CC1,19.8%
12,Cn1ccnc1SCCNC(=O)C1CCC(=O)N(Cc2ccc(Cl)cc2)C1 (stereo not drawn),-3.3%
13,Cn1c(N)c(C(=O)COC(=O)COc2ccc(Cl)cc2)c(=O)n(C)c1=O,-23.1%
14,O=S(=O)(c1cc(Cl)ccc1Cl)N1CCN(Cc2ccco2)CC1,-54.1%
15,COCCNC(=O)/C(C#N)=C/c1c(N2CCN(c3ccccc3)CC2)nc2c(C)cccn2c1=O,5.92%
16,Nc1nonc1-n1nnc(C(=O)N/N=C/c2ccc(OCc3ccccc3)cc2)c1CN1CCCCC1,7.17%
17,COc1ccc(CN2CCN(Cc3ccccc3)CC2)c(OC)c1,-69.9%
18,CC(C)Cn1c(N)c(C(=O)CSc2nc3ncc(Cl)cc3[nH]2)c(=O)n(C)c1=O,-0.019%
19,CN(Cc1ccccc1Cl)C(=O)C1CCC(=O)N(CCc2cccc(F)c2)C1 (stereo not drawn),-52.5%
20,CCOC(=O)c1sc(NC(=O)c2ccc(S(=O)(=O)N3CCOCC3)cc2)nc1-c1ccccc1,-27.6%
21,CC(=O)Nc1ccc(S(=O)(=O)/N=C2\SCCN2S(=O)(=O)c2ccc(NC(C)=O)cc2)cc1,-5.46%
22,CCOc1ccc(N2CC(C(=O)N3CC(C)OC(C)C3)CC2=O)cc1 (stereo not drawn),20%
23,Cc1cc(N2CCN(Cc3ccc4c(c3)OCO4)CC2)n2ncnc2n1,7.64%

row,Structure (SMILES),"hERG current change (%, negative = inhibition) at 10uM"
1,CCCC(=O)Nc1sc2c(c1C#N)CCCCC2,-50.6%
2,COc1ccccc1N1CCN(Cc2ccccc2)CC1.O=C(O)C(=O)O,-7.21%
3,CN1CCN(Cc2nc3cc(NC(=O)COc4ccc([N+](=O)[O-])cc4)ccc3n2C)CC1,9.29%
4,Cn1ncc([N+](=O)[O-])c1C(=O)Nc1nc2ccccc2n1CCN1CCCCC1,-25.1%
5,Cc1ccccc1C1CC(c2ccc(F)cc2)Nc2nc(N)nn21 (stereo not drawn),-27.2%
6,Cc1nnc(NC(=O)CSc2nc3c(c(=O)n(C)c(=O)n3C)n2C(C)C)s1,-0.769%
7,CCOc1ccccc1C(=O)N1CCC(n2nnc3cc(C(F)(F)F)ccc32)CC1,-60%
8,CCOc1cccc(=[NH+]C2CCCCC2)c2c(C)[nH]c(C)c12.[O-][Cl+3]([O-])([O-])[O-],-70.3%
9,Fc1ccccc1CNc1ccc(Cl)cc1,-8.14%
10,O=S(=O)(NCC1CCCO1)c1ccc(NS(=O)(=O)c2ccc(F)cc2)cc1 (stereo not drawn),14.6%
11,CCn1c(SCC(=O)NC2CC2)nnc1-c1ccc(OC)cc1,17.4%
12,CC(C)CN(C(=O)CSc1nn(-c2ccc(Cl)cc2)c(=S)s1)C1CCS(=O)(=O)C1 (stereo not drawn),-20.1%
13,CCOC(=O)CNC(=S)N(CCCN1CCCC1)Cc1cccs1,-53.6%
14,CCOC(=O)[C@H]1[C@H]2COc3cc(OC)ccc3[C@@H]2N2C(=O)c3cc(OC)c(OC)cc3NC(=O)[C@@]12C,-2.44%
15,COc1ccc2c(c1)CCc1c(C(=O)N3CCCC3)noc1-2,-7.79%
16,CCOC(=O)CSc1nnc(CNc2ccc(Cl)cc2)n1-c1ccccc1,11.2%
17,CCN1CCN(c2nc3sc4c(c3c(=O)n2-c2ccc(OC)cc2)CCCCC4)CC1,-60.3%
18,Cc1cc(C)n(CCCN2CCC(C(=O)Nc3cccc(-c4cccc(F)c4)c3)CC2)n1,-80.4%
19,O=C(O)c1ccccc1C(=O)N1CC=C(c2ccccc2)CC1,3.44%
20,CC(=O)c1cc2c(C)cc(=O)oc2cc1O,1.77%
21,COc1ccccc1CCNC(=O)C1CCC(=O)N(Cc2ccccc2OC)C1 (stereo not drawn),-13.2%
